From PubChem BioAssay (NCI)
The panel holds about 83,000 compounds, 20% with a hit somewhere; the sample as a whole holds those more often.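 48-hour exposure, single concentration, 96-well plates; percent growth endpoint where 0 means no net growth. Active: below 10.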 Unmarked numbers belong to inactive results. Activity calls are given as the source filed them.

Legend:
Test in all cases: NCI-60 one-dose screen, 48 h (100 = growth as untreated, 0 = no growth, -100 = all killed)
SK-MEL-2 melanoma = details: 10 µM unless noted
EKVX NSCLC = details: 10 µM unless noted
SN12C renal = details: 10 µM unless noted
UO-31 renal = details: 10 µM unless noted
TK-10 renal = details: 10 µM unless noted
ACHN renal = details: 10 µM unless noted
CAKI-1 renal = details: 10 µM
CCRF-CEM leukemia = details: 10 µM unless noted
MOLT-4 leukemia = details: 10 µM unless noted
SR leukemia = details: 10 µM unless noted
OVCAR-5 ovarian = details: 10 µM unless noted
OVCAR-4 ovarian = details: 10 µM unless noted
SK-OV-3 ovarian = details: 10 µM unless noted
IGROV1 ovarian = details: 10 µM unless noted
OVCAR-3 ovarian = details: 10 µM unless noted
HS 578T breast = details: 10 µM unless noted
NCI/ADR-RES ovarian = details: 10 µM unless noted
OVCAR-8 ovarian = details: 10 µM unless noted
A498 renal = details: 10 µM unless noted
RPMI-8226 leukemia = details: 10 µM unless noted

| Structure (SMILES) | growth (SK-MEL-2 melanoma) | growth (EKVX NSCLC) | growth (SN12C renal) | growth (UO-31 renal) | growth (TK-10 renal) | growth (ACHN renal) | growth (CAKI-1 renal) | growth (CCRF-CEM leukemia) | growth (MOLT-4 leukemia) | growth (SR leukemia) | growth (OVCAR-5 ovarian) | growth (OVCAR-4 ovarian) | growth (SK-OV-3 ovarian) | growth (IGROV1 ovarian) | growth (OVCAR-3 ovarian) | growth (HS 578T breast) | growth (NCI/ADR-RES ovarian) | growth (OVCAR-8 ovarian) | growth (A498 renal) | growth (RPMI-8226 leukemia) |
| --- | --- | --- | --- | --- | --- | --- | --- | --- | --- | --- | --- | --- | --- | --- | --- | --- | --- | --- | --- | --- |
| O=S(=O)(Nc1ccc(I)c(Cl)c1)c1ccc(-c2cnc(C3CC3)o2)cc1 | 43.7% | 42.5% | 42.9% | 51.7% | 53.3% | 41.5% | 6.99% (active) | 14.1% | 29.2% | 27.9% | 45.2% | 56.8% | 50.2% | 36.3% | -9.98% (active) | 17.9% | 14.6% |  |  |  |
| C[C@H]1[C@H](C)CC[C@]2(COC(=O)c3cccnc3)CC[C@]3(C)C(=CC[C@@H]4[C@@]5(C)CCCNC(C)(C)[C@@H]5CC[C@]43C)[C@H]12 | 98.6% | 89.7% | 67.6% | 59.3% | 79.9% | 75.7% | 61.5% |  | 44% | -8.33% (active) | 90.9% | 70.5% | 92.5% | 65% | 68.4% | 78.8% | 88.5% | 86.2% |  |  |
| C#CCOc1ccc(C(Nc2ccc(OC)cc2)c2nnnn2C2CCCCC2)cc1 (stereo not given) | 104% | 87.4% | 96.5% | 80.4% | 112% | 97.3% | 76.5% |  | 91.4% | 95.6% | 102% | 103% | 118% | 91.6% |  | 95.2% | 88.1% | 95.2% |  |  |
| CC(C)C[C@H]1C(=O)O[C@H](C(C)C)C(=O)N(C)[C@@H](C(C)C)C(=O)O[C@H](C(C)C)C(=O)N(C)[C@@H](C(C)C)C(=O)O[C@H](C(C)C)C(=O)N1C | -17.8% (active) | 22.6% | 8.19% (active) | -9.26% (active) | 11.9% | 10% |  | 11.3% | 0.456% (active) | 14.4% | 17.7% | 18.3% | -9.29% (active) | 37% | 17.6% | 38.2% | -1.7% (active) | 16% | -6.04% (active) | -11.1% (active) |
| CCCCCCNC(=O)Oc1ccc(/C(=C(/C)c2ccc(Cl)cc2)c2ccc(OCCN3CCCC3)cc2)cc1 | 78% | 53.4% | 50.4% | 18.1% | 86% | 37.5% | 55.3% | 4.42% (active) |  |  | 67.8% | 54.6% | 78.8% | 32.6% | 23.4% | 61.1% | 50.4% | 56.8% |  | -35.8% (active) |
| CCC(C)[C@H]1OC(=O)[C@H](C(C)C)N(C)C(=O)[C@@H](C(C)C)OC(=O)[C@H](C(C)C)N(C)C(=O)[C@@H](C(C)CC)OC(=O)[C@H](C(C)C)N(C)C1=O (stereo not given in full) | -14.6% (active) | 20.5% | 4.12% (active) | -13.6% (active) | -8.95% (active) | 7.98% (active) |  | 9.05% (active) | -24.2% (active) | 7.44% (active) | 13.4% | 10.5% | -15.3% (active) | 25.8% | 18.3% | 32.9% | 2.47% (active) | 11.6% | -2.54% (active) | -19.5% (active) |
| O=C(Nc1cccc(Cl)c1)Nc1nc2ccc(-c3cccc4ccccc34)cc2s1 | 82.6% | 56.4% | 53% | 47.4% | 74.7% | 40.3% | 37.9% | 40.4% | 41.5% | 90% | 84% |  | 66.8% | 55.2% | 13.5% | 72.9% | 57.5% | 42.9% |  |  |
| O=C1/C(=C/c2ccccc2[N+](=O)[O-])Oc2ccc(O)cc21 | 75% | 69.8% | 30.9% | 21.4% | 99.1% | 2.35% (active) | 48.3% | -2.68% (active) | 6.41% (active) | 2.82% (active) | 38.2% | 34.8% | 84% | 33.5% |  | 53.6% | 49% | 20.7% |  |  |
| COC1=C(c2ccccc2)C(=O)C(OC)=C(c2ccccc2)C1=O | 101% | 99% | 102% | 89.8% | 107% | 117% |  | 10.9% | -7.74% (active) | 79.8% | 119% | 59.6% | 81.2% | 93.2% | 72.6% | 96.8% | 102% | 100% | 89.7% | 93.5% |
| CC(=O)NC(C)(C)C(=O)N1CCC[C@H]1C(=O)NC(C)(C)C(=O)N[C@@H](C)C(=O)NC(C)(C)C(=O)N[C@@H](C)C(=O)N[C@@H](CCC(N)=O)C(=O)NC(C)(C)C(=O)N[C@H](C(=O)NC(C)(C)C(=O)NCC(=O)N[C@@H](CC(C)C)C(=O)NC(C)(C)C(=O)N1CCC[C@H]1C(=O)N[C@H](C(=O)NC(C)(C)C(=O)NC(C)(C)C(=O)N[C@@H](CCC(N)=O)C(=O)N[C@@H](CCC(N)=O)C(=O)N[C@H](CO)Cc1ccccc1)C(C)C)C(C)C | 91.2% [4.25 µM] | 76.7% [4.25 µM] | 32.2% [4.25 µM] | 95.8% [4.25 µM] | 87.1% [4.25 µM] | 110% [4.25 µM] |  | 62.8% [4.25 µM] | 75.3% [4.25 µM] | 83.9% [4.25 µM] | 108% [4.25 µM] | 42.7% [4.25 µM] | 74% [4.25 µM] | 76.9% [4.25 µM] | 59.2% [4.25 µM] | 82.8% [4.25 µM] | 99.5% [4.25 µM] | 71.8% [4.25 µM] | 81.9% [4.25 µM] | 1.4% [4.25 µM] (active) |
| CCOC(=O)C1=C(C)Nc2nnc(Nc3ccccc3)n2C1c1ccccc1 (stereo not given) | 99.7% | 69% | 30.5% | 69.5% | 81.8% | 14.7% | 69% | 69.5% |  |  | 91.2% | 34.6% | 94.6% | 62.8% |  | 75.8% | 70.8% | 72.5% |  | 77% |
| CCOC(=O)/C=c1\sc2n(c1=O)C1C(NN=2)N(CC)C(=O)N1CC (stereo not given) | 76.7% | 81.9% | 71.9% | 56.2% | 81.3% | 44.5% | 51.3% | 53.4% |  |  | 84.8% | 91.2% | 89.2% | 59.6% | 14.8% | 61.5% | 53.1% | 84.2% |  | 64.6% |
| CC(=O)NC(C)(C)C(=O)N[C@@H](C)C(=O)NC(C)(C)C(=O)N[C@@H](C)C(=O)NC(C)(C)C(=O)N[C@@H](C)C(=O)N[C@@H](CCC(N)=O)C(=O)NC(C)(C)C(=O)N[C@H](C(=O)NC(C)(C)C(=O)NCC(=O)N[C@@H](CC(C)C)C(=O)NC(C)(C)C(=O)N1CCC[C@H]1C(=O)N[C@H](C(=O)NC(C)(C)C(=O)NC(C)(C)C(=O)N[C@@H](CCC(N)=O)C(=O)N[C@@H](CCC(N)=O)C(=O)N[C@H](CO)CC1CCCCC1)C(C)C)C(C)C | 5.52% [5 µM] (active) | 52% [5 µM] | 21.2% [5 µM] | 53.1% [5 µM] | 38.8% [5 µM] | 72.2% [5 µM] |  | 55.6% [5 µM] | 55.1% [5 µM] | 43.6% [5 µM] | 55.1% [5 µM] | 23.8% [5 µM] | 45.1% [5 µM] | 49.3% [5 µM] | 35% [5 µM] | 62.1% [5 µM] | 96.9% [5 µM] | 44.2% [5 µM] | 52.3% [5 µM] | -3.49% [5 µM] (active) |
| CC1(C)CC[C@]2(C(=O)N3CCCNCC3)CC[C@]3(C)C(=CC[C@@H]4[C@@]5(C)CCC(=O)C(C)(C)[C@@H]5CC[C@]43C)[C@H]2C1 | 108% | 103% | 98.7% | 95.3% | 97.1% | 105% | 89% |  | 106% |  | 104% | 116% | 115% | 117% |  | 106% | 100% | 103% |  | 98.7% |
